Source: the supplement of paper PMC10849652
Targets with a hit are over-represented here; the source holds about 8,800 in all. About 0.5% of all pairs of compound and target were hits. A number with no mark means an inactive call.

Assays:
Assay in all cases: log2 fold change, soluble protein after heating vs DMSO (PISA); higher = thermal stabilisation; K562 lysate, 10 uM; active = over 0.2 and 3.5 SD of the protein, either way, in both replicates (recomputed)
alvocidib = compound: CN1CC[C@H](c2c(O)cc(O)c3c(=O)cc(-c4ccccc4Cl)oc23)[C@H](O)C1 [alvocidib]
Method in brief: (§1)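 Following dounce homogenisation of K562 pellets in PBS pH 7.4 with 1 mM MgCl2, crude extract at 1 mg/mL protein was incubated for 30 min with 10 μM compound. Aliquots were then heated for 3 min over 48°C-58°C and pooled, NP-40 was added to 0.5% at 4°C, and soluble protein was recovered as the supernatant at 21,000xg for 90 min. Channel-sum-equalised TMTpro 16plex LC-MS/MS quantified this protein. Each value, from duplicates, is a log-two fold change in thermal stability relative to solvent controls.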

Tubastatin A = compound: CN1CCc2c(c3ccccc3n2Cc2ccc(C(=O)NO)cc2)C1 [Tubastatin A]
Method in brief: as §1

[1] = compound: CNC(=O)C1=CC=CC=C1NC2=NC(=NC=C2Cl)NC3=C(C=C(C=C3)N4CCOCC4)OC
Method in brief: as §1

defactinib = compound: CNC(=O)c1ccc(Nc2ncc(C(F)(F)F)c(NCc3nccnc3N(C)S(C)(=O)=O)n2)cc1 [defactinib]
Method in brief: as §1

[2] = compound: CNc1nc(-c2ccc3c(N)n[nH]c3c2)cc(N2C[C@@H](C(=O)NC3CCCCC3)CC[C@H]2C)n1
Method in brief: as §1

encorafenib = compound: COC(=O)N[C@@H](C)CNc1nccc(-c2cn(C(C)C)nc2-c2cc(Cl)cc(NS(C)(=O)=O)c2F)n1 [encorafenib]
Method in brief: as §1

[3] = compound: COC(=O)[C@H](CCSC)NC(=O)C1=C(C=C(C=C1)NC[C@H](CS)N)C2=CC=CC=C2
Method in brief: as §1

alisertib = compound: COc1cc(Nc2ncc3c(n2)-c2ccc(Cl)cc2C(c2c(F)cccc2OC)=NC3)ccc1C(=O)O [alisertib]
Method in brief: as §1

[4] = compound: COc1cc2nc(-c3cc(F)ccc3O)nc(N[C@@H]3CNC[C@H]3C(C)(C)O)c2cc1OC
Method in brief: as §1

gefitinib = compound: COc1cc2ncnc(Nc3ccc(F)c(Cl)c3)c2cc1OCCCN1CCOCC1 [gefitinib]
Method in brief: as §1

Sequence of UniProt O43709 (O43709 whole entry, looked up): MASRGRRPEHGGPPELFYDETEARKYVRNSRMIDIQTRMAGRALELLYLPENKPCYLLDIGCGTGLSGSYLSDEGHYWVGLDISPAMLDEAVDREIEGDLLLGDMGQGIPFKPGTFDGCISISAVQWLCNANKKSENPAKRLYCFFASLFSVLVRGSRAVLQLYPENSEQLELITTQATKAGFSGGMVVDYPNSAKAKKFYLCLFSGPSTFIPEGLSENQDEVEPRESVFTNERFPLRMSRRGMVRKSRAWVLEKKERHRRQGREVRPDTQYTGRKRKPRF
Sequence of UniProt Q9HD20 (Q9HD20 whole entry, looked up): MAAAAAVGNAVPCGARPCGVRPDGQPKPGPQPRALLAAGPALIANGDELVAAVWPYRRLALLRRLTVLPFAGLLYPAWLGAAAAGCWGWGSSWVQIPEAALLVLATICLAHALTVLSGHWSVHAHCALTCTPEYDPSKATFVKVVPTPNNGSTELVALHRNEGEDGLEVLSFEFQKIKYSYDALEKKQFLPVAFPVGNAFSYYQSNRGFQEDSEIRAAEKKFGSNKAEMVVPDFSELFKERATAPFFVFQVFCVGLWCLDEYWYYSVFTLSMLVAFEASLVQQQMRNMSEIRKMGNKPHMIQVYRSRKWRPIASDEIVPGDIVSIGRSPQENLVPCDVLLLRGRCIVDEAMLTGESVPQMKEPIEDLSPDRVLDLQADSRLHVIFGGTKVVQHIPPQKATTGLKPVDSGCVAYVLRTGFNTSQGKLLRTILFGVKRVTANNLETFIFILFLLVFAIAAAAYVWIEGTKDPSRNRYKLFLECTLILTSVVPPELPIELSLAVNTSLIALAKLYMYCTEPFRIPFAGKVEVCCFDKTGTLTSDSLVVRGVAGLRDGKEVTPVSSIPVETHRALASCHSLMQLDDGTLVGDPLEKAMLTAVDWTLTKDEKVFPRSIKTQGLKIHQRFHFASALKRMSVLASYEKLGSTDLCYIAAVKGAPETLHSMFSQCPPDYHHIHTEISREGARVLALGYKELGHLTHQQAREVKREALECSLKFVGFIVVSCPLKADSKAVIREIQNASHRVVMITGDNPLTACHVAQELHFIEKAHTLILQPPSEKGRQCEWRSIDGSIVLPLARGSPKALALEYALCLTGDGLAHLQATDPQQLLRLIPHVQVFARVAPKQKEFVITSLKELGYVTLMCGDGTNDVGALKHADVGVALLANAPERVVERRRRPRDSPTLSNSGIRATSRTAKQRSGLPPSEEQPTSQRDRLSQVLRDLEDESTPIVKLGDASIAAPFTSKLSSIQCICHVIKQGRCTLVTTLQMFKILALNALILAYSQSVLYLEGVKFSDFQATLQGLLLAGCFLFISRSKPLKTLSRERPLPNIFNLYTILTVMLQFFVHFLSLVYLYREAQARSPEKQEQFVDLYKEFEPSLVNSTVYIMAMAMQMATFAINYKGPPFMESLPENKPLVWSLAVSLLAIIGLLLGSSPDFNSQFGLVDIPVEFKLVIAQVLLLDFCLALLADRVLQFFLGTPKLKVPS
Sequence of UniProt P49589 (P49589 whole entry, looked up): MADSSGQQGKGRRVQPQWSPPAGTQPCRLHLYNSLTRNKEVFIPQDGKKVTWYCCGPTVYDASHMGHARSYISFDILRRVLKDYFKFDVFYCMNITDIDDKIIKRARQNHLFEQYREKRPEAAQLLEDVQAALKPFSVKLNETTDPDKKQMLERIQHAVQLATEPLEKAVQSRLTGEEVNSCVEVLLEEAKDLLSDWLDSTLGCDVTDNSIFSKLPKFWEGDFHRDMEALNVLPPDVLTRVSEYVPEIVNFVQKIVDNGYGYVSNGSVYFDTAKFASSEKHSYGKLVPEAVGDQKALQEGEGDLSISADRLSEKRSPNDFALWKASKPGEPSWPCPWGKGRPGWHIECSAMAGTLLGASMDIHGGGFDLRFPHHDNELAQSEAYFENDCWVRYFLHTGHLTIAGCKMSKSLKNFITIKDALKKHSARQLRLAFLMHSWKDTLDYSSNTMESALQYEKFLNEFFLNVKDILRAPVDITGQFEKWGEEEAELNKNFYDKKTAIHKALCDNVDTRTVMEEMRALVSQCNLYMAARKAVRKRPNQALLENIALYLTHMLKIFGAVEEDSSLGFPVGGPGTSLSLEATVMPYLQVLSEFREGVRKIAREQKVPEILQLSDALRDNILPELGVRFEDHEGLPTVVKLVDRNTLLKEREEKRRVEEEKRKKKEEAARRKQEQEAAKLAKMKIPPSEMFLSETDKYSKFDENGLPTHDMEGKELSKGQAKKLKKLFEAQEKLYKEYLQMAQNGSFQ
Sequence of UniProt Q86YS7 (Q86YS7 whole entry, looked up): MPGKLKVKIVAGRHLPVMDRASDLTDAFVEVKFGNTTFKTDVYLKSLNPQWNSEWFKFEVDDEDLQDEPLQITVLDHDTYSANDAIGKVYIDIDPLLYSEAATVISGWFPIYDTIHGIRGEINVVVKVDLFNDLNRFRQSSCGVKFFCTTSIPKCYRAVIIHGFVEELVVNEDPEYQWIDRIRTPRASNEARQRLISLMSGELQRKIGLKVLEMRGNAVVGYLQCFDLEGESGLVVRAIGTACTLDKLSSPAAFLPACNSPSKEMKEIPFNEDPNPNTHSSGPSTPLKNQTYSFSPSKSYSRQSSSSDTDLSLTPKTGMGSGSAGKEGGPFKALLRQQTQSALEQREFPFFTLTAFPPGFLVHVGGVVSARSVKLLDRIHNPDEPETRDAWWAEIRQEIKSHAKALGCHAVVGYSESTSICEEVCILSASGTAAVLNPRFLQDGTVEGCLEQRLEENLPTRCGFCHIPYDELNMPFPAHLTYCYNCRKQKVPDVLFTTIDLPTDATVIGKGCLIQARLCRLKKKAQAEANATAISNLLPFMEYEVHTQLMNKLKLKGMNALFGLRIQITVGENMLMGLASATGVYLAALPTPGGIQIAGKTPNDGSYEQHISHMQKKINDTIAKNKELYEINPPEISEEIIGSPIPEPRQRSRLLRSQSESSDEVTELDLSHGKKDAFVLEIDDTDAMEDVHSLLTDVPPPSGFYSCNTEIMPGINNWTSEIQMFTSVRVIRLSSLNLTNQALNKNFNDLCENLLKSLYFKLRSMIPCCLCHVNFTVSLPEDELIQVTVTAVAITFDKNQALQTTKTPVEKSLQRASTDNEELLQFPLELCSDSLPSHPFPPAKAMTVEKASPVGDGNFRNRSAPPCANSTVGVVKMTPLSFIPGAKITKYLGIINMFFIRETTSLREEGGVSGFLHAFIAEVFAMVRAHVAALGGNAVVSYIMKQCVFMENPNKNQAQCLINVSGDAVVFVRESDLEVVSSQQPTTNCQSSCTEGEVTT
Sequence of UniProt P30307 (P30307 whole entry, looked up): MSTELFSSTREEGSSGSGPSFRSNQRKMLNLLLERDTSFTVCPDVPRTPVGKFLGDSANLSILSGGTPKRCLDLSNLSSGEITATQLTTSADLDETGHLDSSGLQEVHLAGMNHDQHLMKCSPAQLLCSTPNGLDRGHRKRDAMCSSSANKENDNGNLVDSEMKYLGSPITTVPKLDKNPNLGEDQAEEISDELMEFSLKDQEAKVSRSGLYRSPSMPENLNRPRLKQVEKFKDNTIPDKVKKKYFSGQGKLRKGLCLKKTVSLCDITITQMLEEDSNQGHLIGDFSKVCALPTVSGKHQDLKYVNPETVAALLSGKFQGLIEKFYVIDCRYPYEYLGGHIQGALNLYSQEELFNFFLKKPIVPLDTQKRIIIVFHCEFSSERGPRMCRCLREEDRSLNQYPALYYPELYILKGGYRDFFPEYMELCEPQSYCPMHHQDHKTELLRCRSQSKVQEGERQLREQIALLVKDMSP
Sequence of UniProt Q7L2Z9 (Q7L2Z9 whole entry, looked up): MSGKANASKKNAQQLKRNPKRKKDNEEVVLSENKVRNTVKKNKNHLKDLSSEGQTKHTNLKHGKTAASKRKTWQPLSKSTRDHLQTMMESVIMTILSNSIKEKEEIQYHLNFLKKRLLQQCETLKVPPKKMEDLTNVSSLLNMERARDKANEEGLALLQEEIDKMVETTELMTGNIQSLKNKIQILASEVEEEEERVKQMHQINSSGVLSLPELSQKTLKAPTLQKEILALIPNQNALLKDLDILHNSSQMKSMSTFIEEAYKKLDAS
Sequence of UniProt Q96RR4 (Q96RR4 whole entry, looked up): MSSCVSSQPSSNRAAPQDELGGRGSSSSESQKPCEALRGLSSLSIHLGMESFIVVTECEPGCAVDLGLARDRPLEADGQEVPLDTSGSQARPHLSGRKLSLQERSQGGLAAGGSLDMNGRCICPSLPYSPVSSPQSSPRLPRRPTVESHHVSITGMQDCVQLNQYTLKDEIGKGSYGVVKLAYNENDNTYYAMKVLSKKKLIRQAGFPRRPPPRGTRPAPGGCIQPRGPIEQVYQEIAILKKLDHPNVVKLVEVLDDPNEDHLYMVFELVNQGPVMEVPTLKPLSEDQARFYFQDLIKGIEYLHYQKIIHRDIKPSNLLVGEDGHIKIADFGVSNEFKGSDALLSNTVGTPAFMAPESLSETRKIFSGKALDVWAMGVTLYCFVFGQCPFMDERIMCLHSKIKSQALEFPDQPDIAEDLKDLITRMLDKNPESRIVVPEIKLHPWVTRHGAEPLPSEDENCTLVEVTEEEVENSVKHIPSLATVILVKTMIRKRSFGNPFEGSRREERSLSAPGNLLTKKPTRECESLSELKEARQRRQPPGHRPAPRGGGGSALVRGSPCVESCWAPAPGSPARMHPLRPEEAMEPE
Sequence of UniProt Q8NDD1 (Q8NDD1 whole entry, looked up): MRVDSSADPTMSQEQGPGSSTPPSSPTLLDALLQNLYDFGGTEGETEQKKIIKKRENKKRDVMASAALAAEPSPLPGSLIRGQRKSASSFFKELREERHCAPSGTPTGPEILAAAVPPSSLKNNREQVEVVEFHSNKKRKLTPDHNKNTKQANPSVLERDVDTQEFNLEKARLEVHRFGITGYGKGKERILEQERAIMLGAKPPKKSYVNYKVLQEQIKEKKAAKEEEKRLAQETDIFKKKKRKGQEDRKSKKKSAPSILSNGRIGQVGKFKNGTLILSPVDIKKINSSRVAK
Sequence of UniProt Q9Y6H1 (Q9Y6H1 whole entry, looked up): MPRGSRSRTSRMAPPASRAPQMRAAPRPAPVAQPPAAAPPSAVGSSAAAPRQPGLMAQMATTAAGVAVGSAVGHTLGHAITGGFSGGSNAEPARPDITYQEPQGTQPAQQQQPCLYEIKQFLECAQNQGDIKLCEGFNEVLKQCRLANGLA

| Target | log2 fold change (alvocidib) | log2 fold change (Tubastatin A) | log2 fold change [1] | log2 fold change (defactinib) | log2 fold change [2] | log2 fold change (encorafenib) | log2 fold change [3] | log2 fold change (alisertib) | log2 fold change [4] | log2 fold change (gefitinib) |
| --- | --- | --- | --- | --- | --- | --- | --- | --- | --- | --- |
| CDK2 (UniProt P24941) | 0.304 (active) | 0.021 | 0.08 | 0.196 | 0.048 | 0.016 | -0.012 | -0.01 | 0.072 | -0.012 |
| CARD11 (UniProt Q9BXL7) | 0.073 | -0.023 | 0.022 | -0.005 | -0.029 | -0.021 | 0.072 | -0.028 | 0.025 | 0.014 |
| CARD9 (UniProt Q9H257) | -0.011 | -0.099 | 0.043 | 0.05 | 0.038 | -0.06 | 0.068 | -0.004 | 0.009 | -0.021 |
| CELF1 isoform 4 (UniProt Q92879) | 0 | -0.167 | 0.034 | 0.049 | -0.059 | 0.108 | -0.031 | 0.048 | -0.026 | 0.056 |
| CAPN15 (UniProt O75808) | -0.01 | -0.043 | 0.001 | -0.014 | 0.19 | -0.029 | 0.03 | -0.03 | 0.024 | -0.024 |
| CAMKK2 (UniProt Q96RR4) | -0.018 | -0.123 | 0.277 (active) | 0.059 | -0.113 | -0.013 | 0.018 | -0.01 | 0.019 | 0.021 |
| CCNK isoform 4 (UniProt O75909) | -0.094 | -0.004 | 0.01 | -0.011 | 0.009 | 0.017 | -0.035 | 0.071 | 0 | 0.046 |
| ATP13A1 (UniProt Q9HD20) | 0.051 | 0.036 | -0.012 | 0.028 | -0.002 | -0.008 | -0.067 | 0.055 | 0.03 | 0.011 |
| CARS isoform 3 (UniProt P49589) | 0.006 | -0.041 | 0.001 | -0.013 | -0.01 | -0.013 | 0.213 (active) | 0.003 | -0.005 | -0.019 |
| CAMKK1 isoform 2 (UniProt Q8N5S9) | 0.088 | -0.167 | 0.305 (active) | 0.051 | -0.118 | 0.014 | 0.126 | -0.033 | -0.048 | 0.03 |
| CHD1L (UniProt Q86WJ1) | 0.012 | -0.16 | -0.003 | -0.001 | -0.025 | 0.013 | 0.114 | 0.018 | -0.002 | 0.006 |
| BORCS5 (UniProt Q969J3) | -0.012 | 0.043 | -0.001 | 0.067 | 0.032 | 0.074 | -0.09 | -0.014 | 0.01 | -0.079 |
| CCDC32 isoform 2 (UniProt Q9BV29) | -0.102 | -0.033 | -0.061 | 0.095 | 0.04 | 0.055 | -0.065 | -0.098 | -0.045 | -0.026 |
| CARNMT1 (UniProt Q8N4J0) | -0.167 | 0.045 | -0.021 | -0.03 | -0.021 | 0.051 | 0.015 | -0.022 | 0.026 | 0.009 |
| CHAC2 (UniProt Q8WUX2) | 0.223 | 0.019 | 0.092 | 0.028 | 0.019 | 0.06 | 0.003 | -0.039 | -0.007 | 0 |
| CDK11B (UniProt P21127) | 0.273 (active) | -0.081 | 0.012 | -0.013 | 0.019 | -0.012 | 0.108 | 0.012 | -0.036 | -0.016 |
| AURKAIP1 (UniProt Q9NWT8) | 0.026 | 0.219 | -0.02 | 0.083 | 0.072 | 0.077 | -0.057 | 0.067 | 0.098 | -0.032 |
| CDC25C (UniProt P30307) | 0.022 | -0.09 | 0.041 | 0.067 | -0.073 | 0.078 | 0.14 | 0.054 | 0.04 | -0.069 |
| CENPQ (UniProt Q7L2Z9) | -0.122 | -0.016 | 0.032 | -0.085 | 0.055 | 0.169 | 0.025 | 0 | -0.068 | 0.091 |
| BUD23 isoform 3 (UniProt O43709) | -0.126 | 0.14 | 0.026 | -0.046 | -0.052 | -0.017 | 0.036 | 0.082 | 0.085 | 0.054 |
| BCKDHB (UniProt P21953) | 0.062 | 0.011 | 0.008 | -0.008 | -0.031 | -0.074 | 0.107 | -0.019 | -0.015 | -0.024 |
| CHCHD2 (UniProt Q9Y6H1) | -0.061 | 0.031 | -0.003 | -0.079 | -0.024 | -0.044 | -0.126 | -0.051 | -0.033 | 0.28 |
| C1orf131 isoform 5 (UniProt Q8NDD1) | -0.118 | -0.036 | 0.03 | 0.013 | 0.148 | 0.127 | 0.02 | 0.148 | -0.038 | 0.111 |
| C2CD5 isoform 3 (UniProt Q86YS7) | -0.157 | 0.006 | -0.003 | -0.002 | 0.01 | 0.054 | -0.028 | -0.016 | 0.016 | 0.054 |
| CDC42BPA isoform 6 (UniProt Q5VT25) | -0.099 | -0.13 | -0.015 | -0.002 | -0.065 | 0.017 | 0.093 | -0.005 | -0.019 | -0.004 |
| BRAF (UniProt P15056) | -0.019 | -0.071 | 0.016 | 0.067 | -0.016 | 0.984 (active) | 0.043 | -0.021 | -0.019 | 0.045 |
| CAMK1 (UniProt Q14012) | -0.074 | 0 | 0.067 | 0.04 | -0.036 | -0.054 | -0.032 | 0.016 | 0.029 | -0.01 |
| C18orf25 (UniProt Q96B23) | -0.014 | 0.123 | 0.034 | 0.084 | 0.041 | -0.005 | -0.067 | 0.019 | -0.027 | 0.029 |
| CBFA2T3 (UniProt O75081) | -0.039 | -0.131 | 0.028 | 0.004 | 0.051 | 0.056 | 0.037 | 0.031 | -0.042 | 0.018 |
